Assay results as given in paper PMC7862700, “An all-to-all approach to the identification of sequence-specific readers for epigenetic DNA modifications on cytosine”.

How the values were obtained:
Test in all cases: DAPPL (digital affinity profiling via proximity ligation, sequencing); 10 mM Tris-HCl pH 7.5, 50 mM NaCl, 1 mM DTT, 4% glycerol, room temperature, 30 min; GST-TFs on glutathione beads, 16-mer random dsDNA library, 0.1% formaldehyde crosslink after washing; high values mean tight binding
Conditions in all cases: protein: recombinant; tags: N-terminal GST; dsDNA, one strand shown
FLI1 = target: T1, FLI1 (Homo sapiens, UniProt Q01543 1-452)
T1 sequence: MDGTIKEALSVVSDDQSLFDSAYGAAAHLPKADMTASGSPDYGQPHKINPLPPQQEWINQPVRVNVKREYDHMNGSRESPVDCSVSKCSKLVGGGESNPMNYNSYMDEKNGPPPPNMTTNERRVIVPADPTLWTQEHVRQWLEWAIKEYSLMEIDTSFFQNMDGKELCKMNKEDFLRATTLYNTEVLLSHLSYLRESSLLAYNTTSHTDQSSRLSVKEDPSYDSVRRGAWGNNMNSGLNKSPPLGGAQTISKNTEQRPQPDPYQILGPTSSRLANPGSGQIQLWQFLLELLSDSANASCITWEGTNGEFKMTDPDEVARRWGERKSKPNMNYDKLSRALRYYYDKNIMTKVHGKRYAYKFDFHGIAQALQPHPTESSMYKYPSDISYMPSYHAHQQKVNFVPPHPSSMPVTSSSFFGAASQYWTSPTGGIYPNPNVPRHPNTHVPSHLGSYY
Outline: (§1)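 Human transcription factors were made in yeast as GST fusions, captured on glutathione beads and barcoded with DNA. With a tag-only sample included, the pool was incubated with 200 nmole of a random double-stranded 16-mer DNA library in Tris/NaCl/DTT/glycerol buffer at room temperature for 30 min, then crosslinked with 0.1% formaldehyde after washing, ligated by proximity, amplified and sequenced. For binding signal, each hexamer's read frequency for a factor is divided by its frequency for the tag-only sample.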

ELK1 = target: T2, ELK1 (Homo sapiens, UniProt P19419 1-428)
T2 sequence: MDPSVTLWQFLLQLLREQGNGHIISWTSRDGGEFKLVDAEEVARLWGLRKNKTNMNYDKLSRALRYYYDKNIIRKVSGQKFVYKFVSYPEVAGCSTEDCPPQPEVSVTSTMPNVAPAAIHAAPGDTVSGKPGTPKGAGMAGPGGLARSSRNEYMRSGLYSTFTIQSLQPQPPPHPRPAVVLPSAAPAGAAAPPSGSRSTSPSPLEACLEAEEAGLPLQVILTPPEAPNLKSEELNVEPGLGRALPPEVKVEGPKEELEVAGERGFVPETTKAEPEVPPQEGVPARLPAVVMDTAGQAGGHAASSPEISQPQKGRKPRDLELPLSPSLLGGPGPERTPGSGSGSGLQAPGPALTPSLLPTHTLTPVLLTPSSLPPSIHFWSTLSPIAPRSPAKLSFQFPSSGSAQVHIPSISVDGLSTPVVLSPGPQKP
Outline: as §1

GABPA = target: T3, GABPA (Homo sapiens, UniProt Q06546 1-454)
T3 sequence: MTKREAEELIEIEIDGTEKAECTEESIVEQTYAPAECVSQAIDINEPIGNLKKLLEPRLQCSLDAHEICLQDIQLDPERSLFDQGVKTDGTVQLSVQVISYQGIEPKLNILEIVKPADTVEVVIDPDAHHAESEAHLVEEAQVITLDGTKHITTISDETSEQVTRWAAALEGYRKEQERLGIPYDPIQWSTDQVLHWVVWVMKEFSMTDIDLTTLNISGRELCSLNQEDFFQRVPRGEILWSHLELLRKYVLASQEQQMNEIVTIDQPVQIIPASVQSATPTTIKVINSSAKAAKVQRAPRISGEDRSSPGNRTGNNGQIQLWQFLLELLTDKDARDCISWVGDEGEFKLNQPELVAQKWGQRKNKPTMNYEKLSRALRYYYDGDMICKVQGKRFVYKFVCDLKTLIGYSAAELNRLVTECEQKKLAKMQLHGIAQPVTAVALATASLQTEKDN
Outline: as §1

ERG = target: T4, ERG (Homo sapiens, UniProt P11308 1-479)
T4 sequence: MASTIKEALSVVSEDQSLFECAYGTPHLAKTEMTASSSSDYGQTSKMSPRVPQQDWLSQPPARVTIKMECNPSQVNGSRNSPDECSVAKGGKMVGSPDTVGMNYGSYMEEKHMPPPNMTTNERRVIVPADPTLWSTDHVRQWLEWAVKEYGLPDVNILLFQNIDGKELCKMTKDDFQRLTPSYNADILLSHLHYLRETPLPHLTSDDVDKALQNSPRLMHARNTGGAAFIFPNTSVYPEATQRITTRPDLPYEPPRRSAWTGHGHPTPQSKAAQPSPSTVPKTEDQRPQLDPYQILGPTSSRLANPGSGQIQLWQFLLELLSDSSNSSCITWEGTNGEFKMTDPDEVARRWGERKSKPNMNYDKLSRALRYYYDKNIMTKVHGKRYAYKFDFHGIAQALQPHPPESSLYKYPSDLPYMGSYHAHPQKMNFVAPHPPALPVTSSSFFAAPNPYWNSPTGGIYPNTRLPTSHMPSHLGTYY
Outline: as §1

ELF1 = ELF1 (Homo sapiens, UniProt P32519 1-619)
Outline: as §1

EHF = target: T5, EHF (Homo sapiens, UniProt Q9NZC4 1-300)
T5 sequence: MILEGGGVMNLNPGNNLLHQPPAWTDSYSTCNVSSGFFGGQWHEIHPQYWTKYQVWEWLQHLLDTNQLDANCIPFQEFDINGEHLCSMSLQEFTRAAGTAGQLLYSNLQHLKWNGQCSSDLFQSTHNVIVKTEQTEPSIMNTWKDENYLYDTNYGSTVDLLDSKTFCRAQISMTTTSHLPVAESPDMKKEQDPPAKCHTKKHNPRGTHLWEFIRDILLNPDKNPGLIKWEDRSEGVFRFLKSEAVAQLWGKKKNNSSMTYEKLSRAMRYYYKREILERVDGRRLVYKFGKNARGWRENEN
Outline: as §1

SPI1 = SPI1 (Homo sapiens, UniProt P17947 1-270)
Outline: as §1

ELK3 = target: T6, ELK3 (Homo sapiens, UniProt P41970 1-407)
T6 sequence: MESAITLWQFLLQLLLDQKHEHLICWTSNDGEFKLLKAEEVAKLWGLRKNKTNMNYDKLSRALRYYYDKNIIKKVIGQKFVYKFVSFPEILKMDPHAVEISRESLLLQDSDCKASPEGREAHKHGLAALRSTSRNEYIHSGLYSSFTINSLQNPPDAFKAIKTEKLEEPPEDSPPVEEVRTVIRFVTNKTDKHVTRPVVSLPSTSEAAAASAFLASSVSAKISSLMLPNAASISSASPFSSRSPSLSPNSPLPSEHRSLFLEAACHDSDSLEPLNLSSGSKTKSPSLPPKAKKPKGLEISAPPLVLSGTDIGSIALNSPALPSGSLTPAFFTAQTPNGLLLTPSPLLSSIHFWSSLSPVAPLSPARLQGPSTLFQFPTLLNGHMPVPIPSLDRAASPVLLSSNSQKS
Outline: as §1

SPIB = SPIB (Homo sapiens, UniProt Q01892 1-262)
Outline: as §1

ELF1, sequence (P32519 whole entry): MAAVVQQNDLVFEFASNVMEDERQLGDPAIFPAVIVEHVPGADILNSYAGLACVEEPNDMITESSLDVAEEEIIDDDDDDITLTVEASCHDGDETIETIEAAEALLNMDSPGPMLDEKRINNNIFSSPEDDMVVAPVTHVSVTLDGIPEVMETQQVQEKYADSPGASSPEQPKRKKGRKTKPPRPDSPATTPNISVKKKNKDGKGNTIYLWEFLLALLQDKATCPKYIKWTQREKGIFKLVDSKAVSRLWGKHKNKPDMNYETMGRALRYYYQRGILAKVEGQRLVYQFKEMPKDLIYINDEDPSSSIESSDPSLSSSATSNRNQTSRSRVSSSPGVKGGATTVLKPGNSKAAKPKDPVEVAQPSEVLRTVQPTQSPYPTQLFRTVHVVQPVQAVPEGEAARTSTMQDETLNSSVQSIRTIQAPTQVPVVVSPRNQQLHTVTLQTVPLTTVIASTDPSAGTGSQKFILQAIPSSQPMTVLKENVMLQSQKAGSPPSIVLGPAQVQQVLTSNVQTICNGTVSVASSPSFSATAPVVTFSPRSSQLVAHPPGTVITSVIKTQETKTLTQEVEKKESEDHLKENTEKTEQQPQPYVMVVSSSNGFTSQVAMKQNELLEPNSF
SPIB, sequence (Q01892 whole entry): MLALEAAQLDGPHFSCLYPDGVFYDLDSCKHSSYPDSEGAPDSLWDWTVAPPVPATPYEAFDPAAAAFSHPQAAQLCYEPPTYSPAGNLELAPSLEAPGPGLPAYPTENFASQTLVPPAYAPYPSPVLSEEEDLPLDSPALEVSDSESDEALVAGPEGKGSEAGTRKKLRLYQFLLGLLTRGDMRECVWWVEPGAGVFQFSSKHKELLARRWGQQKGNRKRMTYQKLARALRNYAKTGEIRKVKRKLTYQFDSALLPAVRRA

Sequence | binding signal (FLI1) | binding signal (ELK1) | binding signal (GABPA) | binding signal (ERG) | binding signal (ELF1) | binding signal (EHF) | binding signal (SPI1) | binding signal (ELK3) | binding signal (SPIB)
ATACTG | 1.1 fold enrichment (6-mer frequency, TF over GST control) | 1.09 fold enrichment (6-mer frequency, TF over GST control) | 1.16 fold enrichment (6-mer frequency, TF over GST control) | 1.06 fold enrichment (6-mer frequency, TF over GST control) | 1.09 fold enrichment (6-mer frequency, TF over GST control) | 1.1 fold enrichment (6-mer frequency, TF over GST control) | 1.14 fold enrichment (6-mer frequency, TF over GST control) | 1.14 fold enrichment (6-mer frequency, TF over GST control) | 
GTATTC | 1.33 fold enrichment (6-mer frequency, TF over GST control) | 1.17 fold enrichment (6-mer frequency, TF over GST control) | 1.26 fold enrichment (6-mer frequency, TF over GST control) | 1.19 fold enrichment (6-mer frequency, TF over GST control) | 1.22 fold enrichment (6-mer frequency, TF over GST control) | 1.27 fold enrichment (6-mer frequency, TF over GST control) | 1.31 fold enrichment (6-mer frequency, TF over GST control) | 1.3 fold enrichment (6-mer frequency, TF over GST control) | 1.25 fold enrichment (6-mer frequency, TF over GST control)
GATAGC | 1.11 fold enrichment (6-mer frequency, TF over GST control) | 1.1 fold enrichment (6-mer frequency, TF over GST control) | 1.13 fold enrichment (6-mer frequency, TF over GST control) | 1.02 fold enrichment (6-mer frequency, TF over GST control) | 1.02 fold enrichment (6-mer frequency, TF over GST control) | 1.1 fold enrichment (6-mer frequency, TF over GST control) | 1.05 fold enrichment (6-mer frequency, TF over GST control) | 1.1 fold enrichment (6-mer frequency, TF over GST control) | 
ATGGCT | 1.17 fold enrichment (6-mer frequency, TF over GST control) | 1.34 fold enrichment (6-mer frequency, TF over GST control) | 1.29 fold enrichment (6-mer frequency, TF over GST control) | 1.37 fold enrichment (6-mer frequency, TF over GST control) | 1.37 fold enrichment (6-mer frequency, TF over GST control) | 1.4 fold enrichment (6-mer frequency, TF over GST control) | 1.28 fold enrichment (6-mer frequency, TF over GST control) | 1.28 fold enrichment (6-mer frequency, TF over GST control) | 1.37 fold enrichment (6-mer frequency, TF over GST control)
TTCACA | 1.27 fold enrichment (6-mer frequency, TF over GST control) | 1.17 fold enrichment (6-mer frequency, TF over GST control) | 1.23 fold enrichment (6-mer frequency, TF over GST control) | 1.18 fold enrichment (6-mer frequency, TF over GST control) | 1.16 fold enrichment (6-mer frequency, TF over GST control) | 1.2 fold enrichment (6-mer frequency, TF over GST control) | 1.08 fold enrichment (6-mer frequency, TF over GST control) | 1.26 fold enrichment (6-mer frequency, TF over GST control) | 1.25 fold enrichment (6-mer frequency, TF over GST control)
ACTGCA | 1.1 fold enrichment (6-mer frequency, TF over GST control) | 1.17 fold enrichment (6-mer frequency, TF over GST control) | 1.05 fold enrichment (6-mer frequency, TF over GST control) | 1.09 fold enrichment (6-mer frequency, TF over GST control) | 1.19 fold enrichment (6-mer frequency, TF over GST control) | 1.12 fold enrichment (6-mer frequency, TF over GST control) | 1.27 fold enrichment (6-mer frequency, TF over GST control) | 1.11 fold enrichment (6-mer frequency, TF over GST control) | 1.15 fold enrichment (6-mer frequency, TF over GST control)
TTACGT | 1.19 fold enrichment (6-mer frequency, TF over GST control) | 1.09 fold enrichment (6-mer frequency, TF over GST control) | 1.2 fold enrichment (6-mer frequency, TF over GST control) | 1.07 fold enrichment (6-mer frequency, TF over GST control) | 1.07 fold enrichment (6-mer frequency, TF over GST control) | 1.1 fold enrichment (6-mer frequency, TF over GST control) | 1.09 fold enrichment (6-mer frequency, TF over GST control) | 1.05 fold enrichment (6-mer frequency, TF over GST control) | 
GTACTC | 1.06 fold enrichment (6-mer frequency, TF over GST control) | 1.09 fold enrichment (6-mer frequency, TF over GST control) | 1.16 fold enrichment (6-mer frequency, TF over GST control) | 1.09 fold enrichment (6-mer frequency, TF over GST control) | 1.16 fold enrichment (6-mer frequency, TF over GST control) | 1.08 fold enrichment (6-mer frequency, TF over GST control) | 1.01 fold enrichment (6-mer frequency, TF over GST control) | 1.18 fold enrichment (6-mer frequency, TF over GST control) | 
TGACAA | 1.18 fold enrichment (6-mer frequency, TF over GST control) | 1.19 fold enrichment (6-mer frequency, TF over GST control) | 1.32 fold enrichment (6-mer frequency, TF over GST control) | 1.28 fold enrichment (6-mer frequency, TF over GST control) | 1.38 fold enrichment (6-mer frequency, TF over GST control) | 1.21 fold enrichment (6-mer frequency, TF over GST control) | 1.25 fold enrichment (6-mer frequency, TF over GST control) | 1.12 fold enrichment (6-mer frequency, TF over GST control) | 1.14 fold enrichment (6-mer frequency, TF over GST control)
